Assays:
Assay in all cases: SPOT peptide array binding signal intensity (averaged, normalized) (arbitrary units (background-subtracted, floor 0; scale differs between SH3 domains)); higher = stronger binding of the SH3 domain to the peptide
AgAbp1 = target: AgAbp1
How it was run: (§1)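 The binding signal is the normalized, background-subtracted spot intensity averaged over replicates; its arbitrary units differ between domains. It was obtained by incubating 10 μg/ml GST-fused SH3 domains from four yeast species overnight at 4°C in TBS-based blocking buffer on cellulose membranes with synthetic 15-mer peptides, cysteines replaced by serines, then detecting with anti-GST antibody, HRP anti-mouse secondary and luminol.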

AgBbc1 = target: AgBbc1
How it was run: as §1

AgBem1-D1 = target: AgBem1-D1
How it was run: as §1

AgBzz1-D1 = target: AgBzz1-D1
How it was run: as §1

AgBzz1-D2 = target: AgBzz1-D2
How it was run: as §1

AgCyk3 = target: AgCyk3
How it was run: as §1

AgFus1 = target: AgFus1
How it was run: as §1

AgHof1 = target: AgHof1
How it was run: as §1

AgHse1 = target: AgHse1
How it was run: as §1

AgLsb1 = target: AgLsb1
How it was run: as §1

AgLsb4 = target: AgLsb4
How it was run: as §1

AgMyo5 = target: AgMyo5
How it was run: as §1

AgNbp2 = target: AgNbp2
How it was run: as §1

AgRvs167 = target: AgRvs167
How it was run: as §1

AgSho1 = target: AgSho1
How it was run: as §1

AgSla1-D1-D2 = target: AgSla1-D1-D2
How it was run: as §1

AgSla1-D3 = target: AgSla1-D3
How it was run: as §1

CaAbp1-D1 = target: CaAbp1-D1
How it was run: as §1

CaAbp1-D2 = target: CaAbp1-D2
How it was run: as §1

CaBbc1 = target: CaBbc1
How it was run: as §1

CaBem1-D1 = target: CaBem1-D1
How it was run: as §1

CaBzz1-D1 = target: CaBzz1-D1
How it was run: as §1

CaBzz1-D2 = target: CaBzz1-D2
How it was run: as §1

CaCyk3 = target: CaCyk3
How it was run: as §1

CaFus1 = target: CaFus1
How it was run: as §1

CaHof1 = target: CaHof1
How it was run: as §1

CaHse1 = target: CaHse1
How it was run: as §1

CaLsb1 = target: CaLsb1
How it was run: as §1

CaLsb4 = target: CaLsb4
How it was run: as §1

CaMyo5 = target: CaMyo5
How it was run: as §1

CaNbp2 = target: CaNbp2
How it was run: as §1

CaRvs167 = target: CaRvs167
How it was run: as §1

CaRvs167-3 = target: CaRvs167-3
How it was run: as §1

CaSho1 = target: CaSho1
How it was run: as §1

CaSla1-D1-D2 = target: CaSla1-D1-D2
How it was run: as §1

CaSla1-D3 = target: CaSla1-D3
How it was run: as §1

ScAbp1 = target: ScAbp1
How it was run: as §1

ScBbc1 = target: ScBbc1
How it was run: as §1

ScBem1-D1 = target: ScBem1-D1
How it was run: as §1

ScBzz1-D1 = target: ScBzz1-D1
How it was run: as §1

ScBzz1-D2 = target: ScBzz1-D2
How it was run: as §1

ScCyk3 = target: ScCyk3
How it was run: as §1

ScFus1 = target: ScFus1
How it was run: as §1

ScHof1 = target: ScHof1
How it was run: as §1

ScHse1 = target: ScHse1
How it was run: as §1

ScLsb1 = target: ScLsb1
How it was run: as §1

ScLsb2 = target: ScLsb2
How it was run: as §1

ScLsb3 = target: ScLsb3
How it was run: as §1

ScLsb4 = target: ScLsb4
How it was run: as §1

ScMyo3 = target: ScMyo3
How it was run: as §1

ScMyo5 = target: ScMyo5
How it was run: as §1

ScNbp2 = target: ScNbp2
How it was run: as §1

ScPex13 = target: ScPex13
How it was run: as §1

ScRvs167 = target: ScRvs167
How it was run: as §1

ScSho1 = target: ScSho1
How it was run: as §1

ScSla1-D1-D2 = target: ScSla1-D1-D2
How it was run: as §1

ScSla1-D3 = target: ScSla1-D3
How it was run: as §1

SpAbp1-D1 = target: SpAbp1-D1
How it was run: as §1

SpBbc1 = target: SpBbc1
How it was run: as §1

SpBzz1-D1 = target: SpBzz1-D1
How it was run: as §1

SpBzz1-D2 = target: SpBzz1-D2
How it was run: as §1

SpCyk3 = target: SpCyk3
How it was run: as §1

SpHof1 = target: SpHof1
How it was run: as §1

SpHof1-2 = target: SpHof1-2
How it was run: as §1

SpHof1-3 = target: SpHof1-3
How it was run: as §1

SpHse1 = target: SpHse1
How it was run: as §1

SpLsb1 = target: SpLsb1
How it was run: as §1

SpLsb4 = target: SpLsb4
How it was run: as §1

SpMyo1 = target: SpMyo1
How it was run: as §1

SpNbp2 = target: SpNbp2
How it was run: as §1

SpPex13 = target: SpPex13
How it was run: as §1

SpRvs167 = target: SpRvs167
How it was run: as §1

SpSla1-D1-D2 = target: SpSla1-D1-D2
How it was run: as §1

SpSla1-D3 = target: SpSla1-D3
How it was run: as §1

Measured: SPOT peptide array binding signal intensity

QDKEGIPPDQQRLIF
1: ScRvs167
0.333: AgRvs167
20: SpHof1-3
0.75: AgMyo5
18: ScBzz1-D1
7: ScMyo5
26: ScBzz1-D2
8: ScAbp1
0.5: SpHof1-2
≤ 0: AgAbp1 | AgBbc1 | AgBem1-D1 | AgBzz1-D1 | AgBzz1-D2 | AgCyk3 | AgFus1 | AgHof1 | AgHse1 | AgLsb1 | AgLsb4 | AgNbp2 | AgSho1 | AgSla1-D1-D2 | AgSla1-D3 | CaAbp1-D1 | CaAbp1-D2 | CaBbc1 | CaBem1-D1 | CaBzz1-D1 | CaBzz1-D2 | CaCyk3 | CaFus1 | CaHof1 | CaHse1 | CaLsb1 | CaLsb4 | CaNbp2 | CaRvs167 | CaSho1 | CaSla1-D1-D2 | CaSla1-D3 | ScBbc1 | ScBem1-D1 | ScCyk3 | ScFus1 | ScHof1 | ScHse1 | ScLsb1 | ScLsb2 | ScLsb3 | ScLsb4 | ScMyo3 | ScNbp2 | ScPex13 | ScSho1 | ScSla1-D1-D2 | ScSla1-D3 | SpAbp1-D1 | SpBbc1 | SpBzz1-D1 | SpBzz1-D2 | SpCyk3 | SpHof1 | SpHse1 | SpLsb1 | SpLsb4 | SpMyo1 | SpNbp2 | SpPex13 | SpRvs167 | SpSla1-D1-D2 | SpSla1-D3
3: CaRvs167-3
10.8: CaMyo5

— the supplement of paper PMC4466140
